What all share (assay): growth (OD600 after 10 h); higher = more growth (less inhibition)
In assay [1] the test system is E. coli TESEC Alr+ wild-type control. Particulars: compound 0.1 mM; raw OD600 reference: median of DMSO wells 0.241, cell-free background 0.041. Here is the method: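 TESEC Mtb Alr E. coli, or the Alr+ wild-type control, in 384-well plates with Prestwick library compounds at 0.1 mM and 1% DMSO, across arabinose induction levels of 1E3 to 1E7 nM. Growth is read as OD600 after 10 h at 37 °C in triplicate biological replicates.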

Assay [2] has as its system E. coli TESEC Mtb Asd. Particulars: compound 0.1 mM. How it is done: (§1)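 TESEC E. coli strains in which the native enzyme is deleted and replaced by arabinose-inducible Mtb Asd, DapB, CysH or TrpD, each grown in its selective medium. Strains were screened against the Prestwick library at 0.1 mM and 1% DMSO in 384-well format at low and high arabinose induction. Growth is read as OD600 after 10 h in triplicate.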

Assay [3] relates to E. coli TESEC Mtb DapB. Particulars: compound 0.1 mM. Here is the method: as §1
The subject of assay [4] is E. coli TESEC Alr+ wild-type control. Particulars: compound 0.1 mM; raw OD600 reference: median of DMSO wells 0.49, cell-free background 0.052. Here is the method:
(§2)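 TESEC Mtb Alr E. coli (ΔaraC ΔtolC ΔentC Δalr ΔdadX, arabinose-inducible Mtb Alr) or the Alr+ wild-type control strain, grown in defined M9-fructose medium without D-alanine in 96-well plates with Prestwick library compounds at 0.1 mM and 1% DMSO. Low Alr induction is 0.1 µM arabinose and high induction is 10 mM arabinose.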

Assay [5] deals with E. coli TESEC Mtb Alr. Particulars: compound 0.1 mM. Here is the method: as §2
Setting [6] is: arabinose induction (level): High, raw OD600 reference: median of DMSO wells 0.331, cell-free background 0.041.
Where [7] appears, read: arabinose induction (level): Low, raw OD600 reference: median of DMSO wells 0.417, cell-free background 0.041.
Where [8] appears, read: arabinose induction (level): High, raw OD600 reference: median of DMSO wells […], cell-free background 0.041.
The mark [9] stands for this setting: arabinose induction (level): Low, raw OD600 reference: median of DMSO wells 0.227, cell-free background 0.041.
Setting [10] is: arabinose 100 nM, raw OD600 reference: median of DMSO wells 0.413, cell-free background 0.052.
[11] abbreviates: arabinose 10000000 nM, raw OD600 reference: median of DMSO wells […], cell-free background 0.052.

Our source for the growth values is the supplement of paper PMC9262897, “Low-cost anti-mycobacterial drug discovery using engineered E. coli” (Nature Communications, 2022).

Structures can show the parent of a compound that is named as a salt. ± gives the standard deviation of the averaged measurements.

In the case of `Clc1ccc(COC(Cn2ccnc2)c2ccc(Cl)cc2Cl)cc1` (configuration not stated) [Econazole nitrate], the growth in assay [1] amounted to 0.0521 ± 0.0032; in assay [2] (setting [6]), 0.0469 ± 0.00075; in assay [2] (setting [7]), 0.04693 ± 0.00042; in assay [3] (setting [8]) it was 0.04893 ± 0.00047; in assay [3] (setting [9]), 0.0996 ± 0.064; in assay [4] it was 0.056 ± 0.002. For the same compound, the growth in assay [5] (setting [10]) turned out to be 0.059 ± 0.0077; in assay [5] (setting [11]) it was 0.0553 ± 0.0037.

As to `O=C(COc1ccc(Cl)cc1)N1CCN(Cc2ccc3c(c2)OCO3)CC1` [Fipexide hydrochloride], the growth in assay [1] came to 0.13 ± 0.0038; in assay [2] (setting [6]), 0.207 ± 0.039; in assay [2] (setting [7]) it was 0.214 ± 0.025; in assay [4], 0.303 ± 0.022; in assay [5] (setting [10]), 0.38 ± 0.029; in assay [5] (setting [11]) it was 0.168 ± 0.033.

Consider `NS(=O)(=O)c1cc2c(cc1Cl)N=CNS2(=O)=O` [Chlorothiazide], for which the growth in assay [1] came out at 0.254 ± 0.0047; in assay [2] (setting [6]), 0.433 ± 0.014; in assay [2] (setting [7]), 0.447 ± 0.045; in assay [4] it was 0.494 ± 0.032; in assay [5] (setting [10]) it was 0.403 ± 0.014; in assay [5] (setting [11]), 0.354 ± 0.0098.

Take `CN1CCCC(CC2c3ccccc3Sc3ccccc32)C1` (configuration not stated) [Metixene hydrochloride]: the growth in assay [1] came to 0.0422 ± 0.00059; in assay [2] (setting [6]), 0.0629 ± 0.015; in assay [2] (setting [7]) it was 0.053 ± 0.0011; in assay [4], 0.0609 ± 0.015; in assay [5] (setting [10]) it was 0.401 ± 0.0069; in assay [5] (setting [11]), 0.055 ± 0.0024.

As to `c1ccc(C2CN3CCSC3=N2)cc1` (configuration not stated) [Tetramisole hydrochloride], the growth in assay [1] was 0.244 ± 0.003; in assay [2] (setting [6]), 0.257 ± 0.033; in assay [2] (setting [7]) it was 0.358 ± 0.046; in assay [3] (setting [8]) it was 0.203 ± 0.02; in assay [3] (setting [9]), 0.252 ± 0.035; in assay [4], 0.529 ± 0.087. The figures for the growth in assay [5] (setting [10]) and in assay [5] (setting [11]) were 0.408 ± 0.014 and 0.316 ± 0.015, respectively.

With `CC[C@H]1OC(=O)[C@H](C)[C@@H](O[C@H]2C[C@@](C)(OC)[C@@H](O)[C@H](C)O2)[C@H](C)[C@@H](O[C@@H]2O[C@H](C)C[C@H](N(C)C)[C@H]2O)[C@](C)(O)C[C@@H](C)[C@@H]2N[C@@H](COCCOC)O[C@H]([C@H]2C)[C@]1(C)O` [Dirithromycin], the growth in assay [1] was 0.0424 ± 0.0002; in assay [2] (setting [6]), 0.057 ± 0.0029; in assay [2] (setting [7]) it was 0.054 ± 0.0053; in assay [3] (setting [8]) it was 0.0519 ± 0.0012; in assay [3] (setting [9]) it was 0.052 ± 0.00061; in assay [5] (setting [10]) it was 0.0635 ± 0.0042. This compound yielded a growth in assay [5] (setting [11]) of 0.0507 ± 0.00036.

Take `Nc1ccn([C@@H]2CS[C@H](CO)O2)c(=O)n1` [Lamivudine]: the growth in assay [1] was 0.239 ± 0.0031; in assay [2] (setting [6]), 0.353 ± 0.0047; in assay [2] (setting [7]), 0.425 ± 0.021; in assay [3] (setting [8]), 0.18 ± 0.013; in assay [3] (setting [9]), 0.207 ± 0.016; in assay [4], 0.563 ± 0.13. Moreover, the values for the growth in assay [5] (setting [10]) and in assay [5] (setting [11]) were 0.407 ± 0.0069 and 0.357 ± 0.0056, respectively.

In the case of `Cc1nc2ccccn2c(=O)c1CCN1CCC(C(=O)c2ccc(F)cc2)CC1` [Pirenperone], the growth in assay [1] was determined as 0.208 ± 0.0042; in assay [2] (setting [6]), 0.352 ± 0.045; in assay [2] (setting [7]) it was 0.395 ± 0.089; in assay [3] (setting [8]), 0.223 ± 0.0088; in assay [3] (setting [9]), 0.23 ± 0.037; in assay [5] (setting [10]), 0.408 ± 0.011. Further, the growth in assay [5] (setting [11]) was 0.312 ± 0.023.

For the compound `Cc1ncc([N+](=O)[O-])n1CC(C)O` (configuration not stated) [Secnidazole], the growth was found to be 0.2401 ± 0.001 in assay [1]; 0.369 ± 0.026 in assay [2] (setting [6]); 0.466 ± 0.031 in assay [2] (setting [7]); 0.4049 ± 0.0029 in assay [5] (setting [10]); 0.327 ± 0.0064 in assay [5] (setting [11]).

Consider `Cc1c(-c2ccccc2)oc2c(C(=O)OCCN3CCCCC3)cccc2c1=O` [Flavoxate hydrochloride], for which the growth is 0.139 ± 0.0069 in assay [1]; 0.217 ± 0.06 in assay [2] (setting [6]); 0.381 ± 0.04 in assay [2] (setting [7]); 0.168 ± 0.011 in assay [3] (setting [8]); 0.234 ± 0.12 in assay [3] (setting [9]); 0.398 ± 0.015 in assay [5] (setting [10]). In assay [5] (setting [11]), the growth was 0.262 ± 0.019.

As for `N[C@@H]1CONC1=O` [D-cycloserine], the growth in assay [1] came to 0.246 ± 0.0051; in assay [2] (setting [6]), 0.252 ± 0.066; in assay [2] (setting [7]) it was 0.354 ± 0.081; in assay [4], 0.399 ± 0.14; in assay [5] (setting [10]), 0.0455 ± 0.00047; in assay [5] (setting [11]), 0.328 ± 0.015.

As to `CC(=O)c1ccc2c(c1)N(CCCN(C)C)c1ccccc1S2` [Acetopromazine maleate salt], the growth in assay [1] was 0.183 ± 0.0048; in assay [2] (setting [6]), 0.214 ± 0.025; in assay [2] (setting [7]) it was 0.301 ± 0.033; in assay [4], 0.47 ± 0.012; in assay [5] (setting [10]) it was 0.399 ± 0.011; in assay [5] (setting [11]), 0.322 ± 0.015.

For `COc1ccc2c(c1)C(=O)N(CCc1ccc(S(=O)(=O)NC(=O)NC3CCCCC3)cc1)C(=O)C2(C)C` [Gliquidone], the growth is 0.06 ± 0.018 in assay [1]; 0.126 ± 0.027 in assay [2] (setting [6]); 0.0965 ± 0.065 in assay [2] (setting [7]); 0.157 ± 0.015 in assay [3] (setting [8]); 0.173 ± 0.0091 in assay [3] (setting [9]); 0.108 ± 0.046 in assay [5] (setting [10]). Besides, the growth in assay [5] (setting [11]) was found to be 0.116 ± 0.0081.
